The results in this text go back to PubChem BioAssay (NCI).

About 83,000 compounds went through this panel and 20% of them were active in at least one assay; those are over-represented in the sample as a whole.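 Growth was measured after 48 h exposure to one concentration of compound in 96-well plates. Values under 10 count as active.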 Unmarked numbers belong to inactive results. The source made the active and inactive calls.

Test systems include NCI-H23 lung; NCI-H226 lung; NCI-H322M lung; HOP-62 NSCLC; NCI-H460 lung; HOP-92 NSCLC; NCI-H522 lung; A549/ATCC NSCLC; 786-0 renal; COLO 205 colon.
Common to all, as to experiment: NCI-60 one-dose screen, 48 h (100 = growth as untreated, 0 = no growth, -100 = all killed)
What all share (settings): 10 µM unless noted

As to `CCOC(=O)c1cc(-c2ccc([N+](=O)[O-])cc2)n(-c2ccc(C(=O)O)c(O)c2)c1C`, the growth was 58.8% with NCI-H23 lung; 83.5% in the assay with NCI-H226 lung; 103% with NCI-H322M lung; 103% with HOP-62 NSCLC; 65.2% in the assay on NCI-H460 lung; 49.6% in the assay with HOP-92 NSCLC. Moreover, the growth with NCI-H522 lung is 9.5% (active); in the assay on A549/ATCC NSCLC it was 47.7%; in the assay on 786-0 renal it was 71.3%; in the assay with COLO 205 colon it was 99.1%.
For `CCc1n(Cc2ccc3ccccc3c2)cc[n+]1Cc1ccc2ccccc2c1`, the growth with NCI-H23 lung is -14.6% (active); in the assay on NCI-H226 lung it was 6.75% (active); in the assay on NCI-H322M lung it was 44.3%; in the assay with HOP-62 NSCLC, 11.9%; in the assay with NCI-H460 lung, 5.54% (active); in the assay on HOP-92 NSCLC it was -31.4% (active). Moreover, the growth with NCI-H522 lung is -25.4% (active); in the assay with A549/ATCC NSCLC it was 28.5%; in the assay with 786-0 renal, 35.7%; with COLO 205 colon, -67.5% (active).
On to `COC(=O)CCC(=O)C(=O)OC`, for which the growth with NCI-H23 lung was 0.491% [10 mM] (active); in the assay on NCI-H226 lung it was -14.9% [10 mM] (active); in the assay on NCI-H322M lung, 10.2% [10 mM]; with HOP-62 NSCLC, 11.3% [10 mM]; in the assay on NCI-H460 lung, 7.63% [10 mM] (active); in the assay on HOP-92 NSCLC, -16% [10 mM] (active). Besides, the growth was -63.9% [10 mM] (active) in the assay on NCI-H522 lung, 26% [10 mM] in the assay with A549/ATCC NSCLC, 5.84% [10 mM] (active) with 786-0 renal and 79.8% [10 mM] in the assay with COLO 205 colon.
Take `O=C(/C=C(/C=C/c1cccc2[nH]ccc12)OB(F)F)/C=C/c1cccc2[nH]ccc12`: the growth in the assay with NCI-H23 lung is -34.8% (active); in the assay on NCI-H226 lung it was -54.9% (active); in the assay with NCI-H322M lung, 0.979% (active); in the assay on HOP-62 NSCLC, -35.7% (active); in the assay with NCI-H460 lung, 0.502% (active); with HOP-92 NSCLC it was -27.2% (active). Further, the growth in the assay with NCI-H522 lung was -71.4% (active); in the assay with A549/ATCC NSCLC it was -30.9% (active); in the assay on 786-0 renal, -60.1% (active); with COLO 205 colon it was -70.6% (active).
As for `N#Cc1nn(-c2cc(=O)[nH]c3ccc(Cl)cc23)c(N)c1C#N`, the growth in the assay with NCI-H23 lung was 104%; in the assay with NCI-H226 lung, 99.4%; with NCI-H322M lung, 91.9%; with HOP-62 NSCLC, 87.2%; in the assay with NCI-H460 lung, 114%; in the assay on HOP-92 NSCLC, -79.6% (active). The growth is 87.1% in the assay on NCI-H522 lung, 98.3% in the assay on A549/ATCC NSCLC, 93.4% in the assay with 786-0 renal and 100% in the assay with COLO 205 colon.
Turning to `COc1ccc(-c2csc(NC(=O)CSc3nc(-c4ccccc4)cc(=O)[nH]3)n2)cc1`, the growth in the assay on NCI-H23 lung was 51%; in the assay with NCI-H226 lung, 78.7%; in the assay with NCI-H322M lung it was 90.1%; with HOP-62 NSCLC it was 50.7%; in the assay on NCI-H460 lung, 78.7%; in the assay with HOP-92 NSCLC it was 90.2%. Moreover, the growth with NCI-H522 lung was 58%; with A549/ATCC NSCLC it was 64.6%; in the assay on 786-0 renal, 67.4%; with COLO 205 colon, 56.6%.
Turning to `C1=C(N2CCCC2)CCC1`, the growth was 100% with NCI-H23 lung; 109% in the assay with NCI-H226 lung; 109% in the assay with NCI-H322M lung; 103% in the assay with HOP-62 NSCLC; 93.2% in the assay with NCI-H460 lung; 65.8% in the assay with HOP-92 NSCLC. Moreover, the growth in the assay with NCI-H522 lung is 94.6%; in the assay on A549/ATCC NSCLC, 99%; with 786-0 renal, 105%; with COLO 205 colon it was 124%.
With `CCNc1cc(-c2cccc(OC(F)(F)F)c2)nc2ccc(N3CCCC3)cc12`, the growth in the assay on NCI-H23 lung is 7.13% (active); with NCI-H226 lung, 37.3%; in the assay on NCI-H322M lung it was 22.1%; in the assay on HOP-62 NSCLC, -10.1% (active); in the assay with NCI-H460 lung, 1.03% (active); with HOP-92 NSCLC, -6.27% (active). The growth is -16.8% (active) in the assay with NCI-H522 lung, 10.3% in the assay on A549/ATCC NSCLC, -18.4% (active) with 786-0 renal and -65.9% (active) in the assay on COLO 205 colon.
On to `Cc1cccc(N2CCN(CC(O)COc3ccc(Cl)cc3)CC2)c1` (stereo not given), for which the growth in the assay on NCI-H23 lung is 109%; in the assay on NCI-H226 lung it was 105%; with NCI-H322M lung it was 104%; in the assay on HOP-62 NSCLC it was 100%; in the assay on NCI-H460 lung, 112%; with HOP-92 NSCLC it was 88.1%. For the same compound, the growth was 94.1% in the assay with NCI-H522 lung, 117% in the assay on A549/ATCC NSCLC, 98% in the assay on 786-0 renal and 98% in the assay with COLO 205 colon.
For the compound `COc1ccc(/C=C2\COc3ccc(O)c(O)c3C2=O)cc1`, the growth in the assay with NCI-H23 lung was 33.2%; with NCI-H226 lung it was 67.4%; in the assay on NCI-H322M lung it was 47.9%; in the assay with HOP-62 NSCLC it was 10.8%; in the assay on NCI-H460 lung it was 19.2%; in the assay with HOP-92 NSCLC, -6.45% (active). Also, the growth in the assay with NCI-H522 lung is -60.5% (active); with A549/ATCC NSCLC, 38.1%; with 786-0 renal, -40.9% (active); with COLO 205 colon, 66.2%.
With `CC12CCC3c4ccccc4CCC3(CO1)C2` (stereo not given), the growth in the assay on NCI-H23 lung is 98.3%; in the assay with NCI-H226 lung it was 95.8%; in the assay on NCI-H322M lung, 94.7%; in the assay with HOP-62 NSCLC, 95.5%; with NCI-H460 lung, 105%; in the assay on HOP-92 NSCLC, 105%. Besides, the growth in the assay on NCI-H522 lung is 94.6%; in the assay on A549/ATCC NSCLC, 106%; with 786-0 renal, 118%; in the assay on COLO 205 colon, 101%.
For the compound `O=S(=O)(Nc1cc(Br)c(O)c2ccccc12)c1ccc(F)cc1`, the growth with NCI-H23 lung is 53.1%; in the assay on NCI-H226 lung, 97.5%; with NCI-H322M lung it was 94.9%; in the assay on HOP-62 NSCLC it was 103%; in the assay with NCI-H460 lung, 103%; in the assay on HOP-92 NSCLC, 47.1%. Besides, the growth with NCI-H522 lung was 77.3%; with A549/ATCC NSCLC it was 102%; with 786-0 renal it was 111%; in the assay with COLO 205 colon, 93.2%.
Consider `C#CCOc1ccc2ncnc(Nc3ccc(NC(=O)CCl)cc3)c2c1`, for which the growth in the assay with NCI-H23 lung was -39% (active); in the assay with NCI-H226 lung, 47.6%; with NCI-H322M lung it was 51.6%; in the assay on HOP-62 NSCLC, 21.4%; in the assay with NCI-H460 lung it was -46.4% (active); in the assay with HOP-92 NSCLC it was -7.62% (active). Also, the growth with NCI-H522 lung is -77.9% (active); with A549/ATCC NSCLC it was 18.7%; in the assay on 786-0 renal it was -65.3% (active); with COLO 205 colon, -8.04% (active).
As to `CC(=O)Nc1nc2ccc(NS(=O)(=O)c3cccc4c(N(C)C)cccc34)cc2[nH]1`, the growth with NCI-H23 lung was 70.5%; in the assay on NCI-H226 lung, 68.7%; with NCI-H322M lung, 82.2%; in the assay on HOP-62 NSCLC, 69.3%; with NCI-H460 lung, 68%; in the assay with HOP-92 NSCLC, 72.2%. Moreover, the growth in the assay on NCI-H522 lung was 43.3%; with A549/ATCC NSCLC it was 68%; in the assay on 786-0 renal it was 79.7%; in the assay with COLO 205 colon it was 65.9%.
On to `CCN(CC)c1nc(SCc2ccccc2Cl)ncc1C`, for which the growth in the assay on NCI-H23 lung is 103%; in the assay with NCI-H226 lung it was 81.8%; with NCI-H322M lung, 121%; with HOP-62 NSCLC, 93.1%; with NCI-H460 lung, 106%; in the assay on HOP-92 NSCLC it was 56%. Besides, the growth was 99% with NCI-H522 lung, 95% in the assay with A549/ATCC NSCLC, 106% in the assay on 786-0 renal and 112% in the assay with COLO 205 colon.
